# Measurements as given in PubChem BioAssay (Tox21).
# Inconclusive results are not listed. Where a call stands in place of a potency, no number is given. A structure can be active in one record and inactive in another. Activity calls are given as the source filed them. Calls follow the shape of the dose curve; as a rule, active = well fitted activation curve with a large enough effect in the signal ratio in the repeat runs (not every such curve was filed as active); inconclusive = weak or mixed curves; inactive = flat fitted curve, though single readings scatter; the % refers to the signal ratio.
# Assay: qHTS assay to identify small molecule agonists of H2AX (AID 1224845)
# Conditions: CHO-K1 phospho-H2AX Ser139 HTRF, 3 h; series mostly up to 154 µM; activation (H2AX phosphorylation): at the top concentration
# Excerpt: National Center for Advancing Translational Sciences [NCATS]
# NIH Chemical Genomics Center [NCGC]
# U.S. Environmental Protection Agency [EPA]
# National Institutes of Environmental Health Sciences [NIEHS]
# National Toxicology Program [NTP]
# U.S. Food and Drug Administration [FDA]
# HTRF phospho-H2AX (Ser139) assay (Cisbio Bioassays, US) enables the quantitative detection of the histone variant H2AX when phosphorylated on serine 139. When double-stranded DNA breaks, either by ionizing radiation or endogenous physiological processes, H2AX becomes phosphorylated at Ser139. This phospho-Ser139 serves as a sensitive biomarker for the detection of such breaks, localizing the site of DNA repair. So, HTRF phospho-H2AX Ser139 is a pertinent assay to study genome stability, the cell cycle, DNA repair, and it serves as a biomarker for cancer, and to understand aging. Wild type CHO-K1 cells were used to identify the inducers of Phospho-H2AX Ser 139 from the Tox21 10K compound collections.
# Tox21 Assay Protocol Summary:
# The CHO-K1 cells suspended in culture medium containing 10% FBS were dispensed at 1000 cells/ 3 ul/well in 1536-well white wall/solid bottom plates (Greiner Bio-One North America, NC) using a Multidrop Combi (Thermo Fisher Scientific Inc., Waltham, MA). After the assay plates were incubated at 37C overnight, 23 nl of compounds at 15 concentrations (from 5-48 columns) or positive control (from 1 to 4 columns) were transferred to the assay plates using a Pintool station (Wako, San Diego, CA) into each well resulting in a final DMSO concentration of 0.76%. After 3hr incubation at 37C, 1 uL/well Supplemented Lysis buffer (diluted 100 fold blocking reagent in lysis buffer) (HTRF Phospho-H2A.X (S139) Assay kit from Cisbio US Inc., Bedford, MA) was added using a Flying Reagent Dispenser (FRD) (Aurora Discovery, CA). After 10sec spin at 1000 rpm in a plate centrifuge, the assay plates were incubated at room temperature for 30 min. Then followed by the addition of 1 uL/well detection buffer (containing a mixture of two antibodies, one labeled with cryptate, Anti pH2AX (S139)-K and another labeled with d2, Anti H2AX-d2) using FRD. After incubation at room temperature for 24 hr, the time resolved fluorescence at excitation 320 nm and emissions at 665 nm and 620 nm was measured using an Envision plate reader (PerkinElmer, Waltham, MA).
# Potency is read from the fitted curve at half-maximal effect.
Structure (SMILES),Potency,activation (H2AX phosphorylation)
Cc1cc(O)ccc1Cl,inactive,
C=C(C)C(=O)OCC(CC)CCCC (stereo not given),,-1.59% (inactive)
CN(C)CCC#N,inactive,
C=CC(=O)OCCCCCC(C)C,inactive,
Cc1ccc(N=C=O)cc1N=C=O,,-0.0631% (inactive)
CCCCC(CC)C(=O)Cl (stereo not given),inactive,
N#Cc1cccc(C#N)c1,inactive,
Nc1nc(N)nc(NC2CC2)n1,inactive,
Oc1c(Br)cc(Br)cc1Br,inactive,
N#Cc1ccccn1,inactive,
OCC(O)CCl (stereo not given),inactive,
C=CC(=O)OCC(CC)CCCC (stereo not given),inactive,
Cc1cccc(C)c1N,inactive,
CCOP(=S)(OCC)Oc1cc(C)nc(C(C)C)n1,inactive,
CCNc1nc(Cl)nc(NC(C)C)n1,inactive,
O=C(O)COc1ccccc1,inactive,
CNCC(O)c1ccc(O)cc1 (stereo not given),inactive,
C/C=C/c1ccc2c(c1)OCO2,inactive,
Cc1cccc(N)c1,inactive,
CC12CC1(C)C(=O)N(c1cc(Cl)cc(Cl)c1)C2=O (stereo not given),inactive,

Structure (SMILES),Potency,activation (H2AX phosphorylation)
O=C(O)Cc1ccccc1,inactive,
COP(=S)(OC)Oc1ccc(SC)c(C)c1,inactive,
CCCCCCCCCCCCCCCCCC(=O)O,inactive,
CN(C)C(=O)C(c1ccccc1)c1ccccc1,inactive,
COC(=O)Nc1cccc(OC(=O)Nc2cccc(C)c2)c1,inactive,
C[C@]12CC[C@H](O)CC1=CC[C@@H]1[C@@H]2CC[C@]2(C)C(=O)CC[C@@H]12,inactive,
CCOC(=O)CC(SP(=O)(OC)OC)C(=O)OCC (stereo not given),,-4.93% (inactive)
CNC(=O)Oc1cccc2ccccc12,99.8 µM (active) and inactive,
CCSC(=O)N1CCCCCC1,inactive,
COC(C)(C)CCCC(C)C/C=C/C(C)=C/C(=O)OC(C)C (stereo not given),inactive,
CNc1cnn(-c2cccc(C(F)(F)F)c2)c(=O)c1Cl,inactive,
CNC(=O)O/N=C/C(C)(C)S(C)(=O)=O,inactive,
CCCOC(=O)c1ccccc1C(=O)OCCC,inactive,
CNC(=O)O/N=C/C(C)(C)SC,inactive,
CNC(=O)O/N=C(\SC)C(=O)N(C)C,inactive,
O=[N+]([O-])c1ccc(Cl)c(Cl)c1,inactive,
O=[N+]([O-])c1ccc(Cl)cc1,inactive,
ClCCOCCCl,inactive,
OCc1ccco1,inactive,
Cc1cc(Cl)ccc1OC(C)C(=O)O (stereo not given),inactive,
